Experimental data from the antibiotic and cytotoxicity screens of Wong et al. (2023).
About 3,300 (8.5%) of roughly 39,000 compounds were called active. This is one part of a sample in which actives are shown more often than they occur.

Each molecule was assayed on HepG2 (assay: cytotoxicity call (relative viability < 0.9)). Settings: 10 µM.
With `Cc1noc(C)c1NC(=O)N(C)C[C@@H]1Oc2c(NS(=O)(=O)c3cn(C)cn3)cccc2C(=O)N([C@H](C)CO)C[C@@H]1C` the cytotoxicity call was “inactive”.
`CNC[C@H]1Oc2ccc(NC(=O)Cn3cnnn3)cc2CC(=O)N([C@H](C)CO)C[C@@H]1C` was tested, and the cytotoxicity call was “inactive”.
For `C[C@@H]1CN([C@H](C)CO)C(=O)Cc2cc(NC(=O)NC3CCCCC3)ccc2O[C@@H]1CN(C)Cc1ccc(Cl)c(Cl)c1`, the cytotoxicity call was “active”.
`C[C@H](CO)N1C[C@H](C)[C@H](CN(C)C(=O)CN(C)C)Oc2cc(-c3cncnc3)ccc2S1(=O)=O` was tested, and the cytotoxicity call was “inactive”.
For `C[C@@H]1CCCCO[C@@H](CN(C)C(=O)Nc2ccc3c(c2)OCO3)[C@H](C)CN([C@H](C)CO)C(=O)c2cc(NC(=O)Nc3ccccc3)ccc2O1`, the cytotoxicity call was “active”.
With `CC(C)NC(=O)Nc1cccc2c1O[C@H](CN(C)S(=O)(=O)c1cccs1)[C@H](C)CN([C@H](C)CO)C2=O` the cytotoxicity call was “inactive”.
In the case of `C[C@@H]1CN([C@H](C)CO)C(=O)Cc2cc(NC(=O)NC3CCCCC3)ccc2O[C@H]1CN(C)Cc1ccc(C(F)(F)F)cc1`, the cytotoxicity call is reported as “inactive”.
With `CN(C)CC(=O)N[C@@H]1CC[C@H](CCNC(=O)C2CCC2)O[C@H]1CO` the cytotoxicity call was “inactive”.
For `C[C@@H]1CN([C@@H](C)CO)C(=O)Cc2cc(NC(=O)CCCCCC(=O)Nc3ccccc3N)ccc2O[C@@H]1CN(C)CC1CCCCC1`, the cytotoxicity call was “active”.
In the case of `Nc1cc(F)ccc1CO`, the cytotoxicity call is reported as “inactive”.
In the case of `C[C@H]1CN([C@@H](C)CO)C(=O)c2cc(C#CCN(C)C)cnc2O[C@@H]1CN(C)Cc1ccc(C(=O)O)cc1`, the cytotoxicity call is reported as “inactive”.
For `O=C(CCCCCNC(=O)OCCCCO[C@@H]1C[C@H](c2ccc(C(F)(F)F)cc2)C=C(C(=O)N2CCN(Cc3ccc4c(c3)OCO4)CC2)O1)NO`, the cytotoxicity call was “inactive”.
`C[C@@H]1CN([C@H](C)CO)C(=O)c2cc(NC(=O)CCCN(C)C)ccc2O[C@@H]1CN(C)Cc1ccccc1` was tested, and the cytotoxicity call was “inactive”.
With `COCCOC(=O)N1C(=O)[C@@]2(c3cc(C#CC4(O)CCCCCC4)ccc31)[C@H](c1ccccc1OCCO)N1[C@H](c3ccccc3)[C@H](c3ccccc3)OC(=O)[C@H]1[C@@H]2C(=O)N1CCc2cc(OC)c(OC)cc2C1` the cytotoxicity call was “inactive”.
`C[C@H]1CN([C@@H](C)CO)S(=O)(=O)c2ccc(-c3cccc(C#N)c3)cc2O[C@@H]1CN(C)C(=O)c1ccncc1` was tested, and the cytotoxicity call was “inactive”.
With `Cc1ccc(S(=O)(=O)N(C)C[C@@H]2OCCCC[C@@H](C)Oc3ccc(NS(=O)(=O)c4ccc(F)cc4)cc3C(=O)N([C@H](C)CO)C[C@H]2C)cc1` the cytotoxicity call was “active”.
With `CC(C)C[C@@H]1NC(=O)[C@@H]2C[C@H](C(=O)NCCCCCCN(C)C)[C@H](c3cccc(OCCO)c3)N2C1=O` the cytotoxicity call was “inactive”.
With `COc1ccccc1S(=O)(=O)N(C)C[C@@H]1OCc2cn(nn2)CCCC(=O)N([C@H](C)CO)C[C@H]1C` the cytotoxicity call was “inactive”.
`COc1ccc([Si](C)(C)[C@@H]2[C@@H](CCOC(=O)NCCCCCC(=O)NO)O[C@@]3(C(=O)N(Cc4ccccc4)c4ccc(NC(=O)[C@@H](C)OC(=O)NCCCCCC(=O)NO)cc43)[C@H]2C)cc1` was tested, and the cytotoxicity call was “inactive”.
`C[C@H]1CN([C@@H](C)CO)C(=O)c2cc(NC(=O)Nc3ccc(F)cc3)ccc2O[C@@H]1CN(C)C(=O)Nc1ccc(C(F)(F)F)cc1` was tested, and the cytotoxicity call was “inactive”.
With `CC(C)C#Cc1cnc2c(c1)C(=O)N([C@@H](C)CO)C[C@@H](C)[C@@H](CN(C)C(=O)c1ccc3c(c1)OCO3)O2` the cytotoxicity call was “inactive”.
With `C[C@@H]1CCCCO[C@@H](CN(C)C(=O)c2ccccc2)[C@@H](C)CN([C@@H](C)CO)C(=O)c2cc(NC(=O)c3ccccc3)ccc2O1` the cytotoxicity call was “inactive”.
With `O=C(CCCCCCC(=O)Nc1ccc(C(=O)NCCOCCOCCNC(=O)c2ccc(NC(=O)CCCCCCC(=O)NO)cc2)cc1)NO` the cytotoxicity call was “inactive”.
For `COc1ccc(S(=O)(=O)Nc2ccc3c(c2)CC(=O)N([C@@H](C)CO)C[C@@H](C)[C@H](CN(C)Cc2ccc(Oc4ccccc4)cc2)O3)cc1`, the cytotoxicity call was “inactive”.
In the case of `O=C(C[C@@H]1CC[C@@H](NC(=O)CN2CCOCC2)[C@H](CO)O1)NCCc1ccncc1`, the cytotoxicity call is reported as “inactive”.
In the case of `O=C1CN(S(=O)(=O)Cc2ccccc2)C[C@@H]2[C@@H](c3ccc(C#Cc4cccc(F)c4)cc3)[C@H](CO)N12`, the cytotoxicity call is reported as “inactive”.
In the case of `CCCN(C)C[C@H]1OCCCC[C@@H](C)Oc2ccc(NC(=O)Cc3ccccc3)cc2C(=O)N([C@H](C)CO)C[C@H]1C`, the cytotoxicity call is reported as “inactive”.
With `C[C@@H]1CN([C@@H](C)CO)C(=O)c2cccc(NS(=O)(=O)c3ccccc3)c2O[C@@H]1CN(C)Cc1ccc(Oc2ccccc2)cc1` the cytotoxicity call was “inactive”.
`COc1cccc(OC)c1C(=O)O[C@H]1[C@@H]2OC(=O)[C@@H](Cc3ccc4ccccc4c3)C/C=C/C[C@H](Cc3ccc4ccccc4c3)C(=O)O[C@H]2[C@@H](OC)O[C@@H]1CO` was tested, and the cytotoxicity call was “inactive”.
`CCOC(=O)C(=O)c1csc(NC=O)n1` was tested, and the cytotoxicity call was “inactive”.
With `O=C(C[C@@H]1CC[C@@H]2[C@H](COC[C@@H](O)CN2C(=O)C2CC2)O1)NCc1ccncc1` the cytotoxicity call was “inactive”.
For `C[C@@H]1CN([C@H](C)CO)C(=O)c2cc(NC(=O)Nc3ccc(F)cc3)ccc2O[C@@H]1CN(C)Cc1ccc(-c2ccccc2)cc1`, the cytotoxicity call was “active”.
`C=CC[C@H](CC(=O)N(CCO)Cc1ccccc1)C(=O)N[C@H](COC(=O)[C@H](CC=C)CC(=O)OC(C)(C)C)Cc1c[nH]c2ccccc12` was tested, and the cytotoxicity call was “inactive”.
`CO[C@H]1/C=C\C=C(/C)C(=O)NC2=CC(=O)C=C(C2=O)[C@H](OC)[C@@H](C)C[C@H](OC)[C@H](O)[C@@H](C)/C=C(\C)[C@@H]1OC(N)=O` was tested, and the cytotoxicity call was “inactive”.
`CC(C)N1C[C@@H](CN(C)Cc2ccc(Oc3ccccc3)cc2)Oc2c(NC(=O)c3ccncc3)cccc2C1=O` was tested, and the cytotoxicity call was “active”.
In the case of `CC(=O)NCCCC[C@@H]1NC(=O)[C@@H]2C[C@H](C(=O)NCCCCCCN(C)C)[C@H](c3ccc(O)cc3)N2C1=O`, the cytotoxicity call is reported as “inactive”.
With `Cn1c(=O)[nH]c(=O)c2c1ncn2CCNCc1ccco1` the cytotoxicity call was “inactive”.
For `C[C@H]1CN([C@@H](C)CO)C(=O)c2cccc(NC(=O)Nc3ccc4c(c3)OCO4)c2O[C@@H]1CN(C)S(C)(=O)=O`, the cytotoxicity call was “inactive”.
`Cc1noc(C)c1NC(=O)Nc1ccc2c(c1)C(=O)N([C@H](C)CO)C[C@H](C)[C@H](CN(C)S(=O)(=O)c1ccc(F)cc1)OCCCC[C@H](C)O2` was tested, and the cytotoxicity call was “inactive”.
In the case of `C[C@@H]1CCCCO[C@H](CN(C)Cc2ccccc2)[C@@H](C)CN([C@@H](C)CO)C(=O)c2cc(NC(=O)Nc3ccccc3)ccc2O1`, the cytotoxicity call is reported as “inactive”.
`C[C@@H]1CN([C@H](C)CO)C(=O)c2cc(C3=CCCC3)cnc2O[C@@H]1CN(C)C(=O)Nc1ccc(C(F)(F)F)cc1` was tested, and the cytotoxicity call was “active”.
For `O=c1[nH]c(=O)c2ccccc2o1`, the cytotoxicity call was “inactive”.
In the case of `C[C@@H]1CN([C@@H](C)CO)S(=O)(=O)c2ccc(-c3cccc(C#N)c3)cc2O[C@@H]1CN(C)C(=O)c1cccnc1`, the cytotoxicity call is reported as “inactive”.
In the case of `C[C@H](CO)N1C[C@H](C)[C@H](CN(C)C(=O)NC2CCCCC2)OCCCC[C@H](C)Oc2ccc(NC(=O)Cc3ccccc3)cc2C1=O`, the cytotoxicity call is reported as “inactive”.
`C[C@@H]1CCCCO[C@@H](CN(C)Cc2ccccc2)[C@H](C)CN([C@H](C)CO)C(=O)c2cc(NC(=O)Nc3ccccc3)ccc2O1` was tested, and the cytotoxicity call was “active”.
